From PubChem BioAssay AID504467 (National Center for Advancing Translational Sciences (NCATS), 2011)
The campaign covered roughly 330,000 compounds. About 7,700 (2.3%) were called active. Inconclusive results (about 26%) are left out. Shown is part of a subset that was picked to be rich in actives. Unmarked numbers belong to inactive results. Calls come from the whole dose curve; as a rule, active = well fitted inhibition curve with a large enough effect; inconclusive = small, poorly fitted or top-dose-only effect, or effect the other way; inactive = flat fitted curve, though single readings scatter.

Assay: qHTS screen for small molecules that inhibit ELG1-dependent DNA repair in human embryonic kidney (HEK293T) cells expressing luciferase-tagged ELG1; note: nearly all actives have a fitted effect of over 55% in size
Settings: HEK293T ELG1-luciferase reporter, luminescence, 16 h, DNA damage induced by 5-fluorouridine; series mostly up to 46.1 µM; activity change, negative = inhibition: at the top concentration
Summary of the method: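 HEK293T cells expressing luciferase-tagged ELG1 (2,000/well) received 5-Fluorouridine plus compound or DMSO for 16 hr at 37 °C. Luciferase was read by ONE-Glo luminescence after 30 min at room temperature.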
% is set by controls: 0 for no effect and ±100 for the full control effect; potency is the fitted concentration of half-maximal effect.

Structure (SMILES)	Potency	activity change, negative = inhibition [%]
CCCC(=O)N1CCN(c2nnc(-c3ccc(C)cc3)c3ccccc23)CC1		19.1
Cc1cc(C(=O)OCC(=O)N2c3ccccc3NC(=O)C2(C)C)c(C)n1-c1ccccc1	29.1 µM (active)	
CCc1cccc(C)c1NS(=O)(=O)c1cc(Br)cnc1N		14.3
Cc1ccc(C(=O)O)cc1NC(=O)c1ccc(Cn2nc(C)c(Cl)c2C)o1		4.59
COc1ccc(-c2c(C#Cc3ccsc3)c3cc(-c4ccc(CN5CCOCC5)cc4)ccc3n2C)cc1		15.4
Cc1cc(NC(=O)C(C)SCC(=O)Nc2ccccc2N2CCCCC2)no1 (centres undefined)		-18.5
N#CC1=C(SCc2ccccc2)NC(=O)C(C#N)C12CCCC2 (centres undefined)	14.6 µM (active)	
CCOc1ccc(N=Cc2c(O)n(-c3cccc(C)n3)c(=O)c3ccccc23)cc1		-23.9
COc1ccccc1S(=O)(=O)NCc1ccc(C(=O)N(C)Cc2ccc(F)cc2)cc1		-22
Cc1ccc(C)c(S(=O)(=O)n2cnc3ccccc32)c1		8.47
COc1ccc(C(CNC(=O)COc2ccc([N+](=O)[O-])cc2)N2CCCCC2)cc1 (centres undefined)		18.2
CCOC(=O)C1CCCN(C(=O)c2ccc(C)c(S(=O)(=O)N3CCCCC3)c2)C1 (centres undefined)		-20.4
CCC(=O)Nc1ccccc1N1CCN(S(C)(=O)=O)CC1		8.38
COc1ccc(NC(=O)CCS(=O)(=O)c2cc3c(cc2Cl)NC(=O)CO3)cc1OC		16.1
Cn1c(=O)c2sccc2n(Cc2ccc(Br)cc2)c1=O		16.2
CC(Oc1ccc2c(-c3ccccc3)cc(=O)oc2c1)C(=O)NC(Cc1c[nH]c2ccccc12)C(=O)O (centres undefined)		1.53
CCC(=O)Nc1ccc(C(=O)CSc2nnc(CNc3ccc(Cl)cc3)o2)cc1OC	11.6 µM (active)	
Cc1cc(N2CCCC2)ccc1NC(=O)COc1ccc(Cl)cc1		-10.8
CC(C)(C)n1ncc2c(=O)n(Cc3ccc(Cl)cc3)cnc21	20.6 µM (active)	
Oc1ccc2ccccc2c1N=Nc1nccs1	3.66 µM (active)	
CCc1nc(Nc2ccc3nccnc3c2)c2oc3ccccc3c2n1	2.59 µM (active)	
COc1ccc(CCN(C(=O)COc2ccccc2)c2nc(-c3ccccc3)cs2)cc1OC	23.1 µM (active)	

Structure (SMILES)	Potency	activity change, negative = inhibition [%]
COc1cc(NS(=O)(=O)c2ccccc2)ccc1-n1nc(C)cc1C		1.2
CC(Sc1nn(-c2ccc(Cl)cc2)c(=S)s1)C(=O)NCC1CCCO1 (centres undefined)		-2.87
O=C(COc1ccc(F)cc1Br)NCC1COc2ccccc2O1 (centres undefined)		-0.0293
CC(Oc1ccc(Br)cc1)C(=O)NCC(c1ccco1)N1CCCCC1 (centres undefined)		-0.374
CC(=O)Nc1nc(C)c(-c2csc(Nc3ccc(S(N)(=O)=O)cc3)n2)s1		-12.6
OC(COc1ccc(Br)cc1)CN1CCCC1 (centres undefined)		4.58
Cc1cc2oc(=O)cc(CN3CCN(S(=O)(=O)c4cccs4)CC3)c2cc1C(C)C	2.31 µM (active)	
CCN1CCN(c2ccc(S(=O)(=O)N3CCCCC3)cc2NC(=O)c2cccc(NC(C)=O)c2)CC1		-0.31
O=C(O[C@@H]1[C@H](Cc2ccccc2)NS(=O)(=O)[C@H]2C[C@@H]3C=C[C@]12O3)c1ccccc1Br		4.88
COc1ccc(NC(=O)C2CCC(CNc3c(N4CCCCC4)c(=O)c3=O)CC2)c(OC)c1 (centres undefined)	7.3 µM (active)	
CCCCn1nc(C(=O)OCC(=O)Nc2sccc2C(N)=O)c2ccccc2c1=O		10.7
CCCSC(=S)NC1CCS(=O)(=O)C1 (centres undefined)	23.1 µM (active)	
CCOC(=O)c1cnc2[nH]c3ccccc3n2c1=O		4.07
Cc1ccc(C)c(S(=O)(=O)N2CCN(c3ncnc4sccc34)CC2)c1	1.83 µM (active)	
Cc1c(NC(=O)CSc2nnc(-c3cccnc3)n2N)c(=O)n(-c2ccccc2)n1C		8.36
CN(c1ccccc1)S(=O)(=O)c1ccc(Cl)c(C(=O)OCC(N)=O)c1		-2.61
Cc1ccc(NS(=O)(=O)c2ccc(F)cc2)nc1		-1.5
COc1ccc(NC(=O)CN(C)C(=O)c2cc(C3CC3)nn2-c2ccccc2)cc1		-18.5
Cc1ccc(S(=O)(=O)Nc2nc(CN3CCOCC3)nc3sc(C)c(C)c23)cc1		16
O=C(Nc1ccccc1-c1ccccc1)c1cccs1		4.08
CN(C(=O)COC(=O)Cc1ccccc1[N+](=O)[O-])C1CCS(=O)(=O)C1 (centres undefined)		0
COc1ccc(Cc2nnc(N/N=C/c3ccccc3O)[nH]c2=O)cc1OC	4.11 µM (active)	

Structure (SMILES)	Potency	activity change, negative = inhibition [%]
COC(=O)[C@]1(CC(C)C)N[C@H](c2ccc(SC3CCCCC3)cc2)[C@@H]2C(=O)N(C)C(=O)[C@@H]21		-17.4
CCN(C(=O)COC(=O)CCOc1cccc(C)c1)c1c(N)n(Cc2ccccc2)c(=O)[nH]c1=O		2.9
CCOC(=O)CSc1nc2ccc(C)cc2n2cnnc12		6.26
COc1ccc(OC)c(S(=O)(=O)Nc2c(C)nn(C)c2C)c1		-6.93
CCN1C(=O)[C@@H]2[C@@H](c3ccc(-c4ccccc4)cc3)N3CCCC[C@@]3(C(=O)OC)[C@@H]2C1=O		-15.9
CC(=O)N1CCCc2cc(S(=O)(=O)CCC(=O)N3CCN(c4ccccc4)CC3)ccc21		-11.5
O=C(/C=C/c1ccccc1)c1ccccc1O		24.6
O=C(COC(=O)c1ccccc1Cl)NC1CCCCCCC1		13.9
Cc1cc(C)c(S(=O)(=O)N2CCCC2CNC(=O)c2ccc3c(c2)OCO3)c(C)c1 (centres undefined)		-14.4
Cc1cc(C)c(S(=O)(=O)n2cc(C(C)C(N)C(=O)O)c3ccccc32)c(C)c1 (centres undefined)		5.41
Cc1ccc(NC(=S)NCCN2CCOCC2)cc1		2.53
CC1CCCC(NC(=O)c2cc(S(=O)(=O)N3CCCCC3)ccc2Cl)C1C (centres undefined)		9.38
CCc1cccc(NC(=O)CCC(=O)O)c1		4.12
CCC(=O)Nc1ccc2c(c1)nc(CCN1CCN(c3ccccn3)CC1)n2C		-15.2
COc1ccc(OCCCON2C(=O)c3ccccc3C2=O)cc1		22.7
O=[N+]([O-])c1ccccc1Nc1ccc(O)cc1		-19
Cc1noc(C)c1S(=O)(=O)N(C)C[C@H]1Oc2ccc(NC(=O)C3CC3)cc2C(=O)N([C@H](C)CO)C[C@@H]1C		0.566
Cc1cc(C)c2cc(CN(Cc3nnnn3Cc3ccc(F)cc3)C3CCCC3)c(=O)[nH]c2c1		4.9
O=C(Cn1cnc2ccccc2c1=O)NCC1COc2ccccc2O1 (centres undefined)		-0.196
CCC(C)[C@H](NC(=O)N1CCn2c1nc1ccccc12)C(=O)NCc1ccc(OC)cc1 (some centres undefined)		7.99
